# Inconclusive results are not listed. Unmarked numbers belong to inactive results. Activity calls are given as the source filed them. Calls follow the shape of the dose curve; as a rule, active = well fitted curve in the direction sought with a large enough effect in the repeat runs; inconclusive = weak or mixed curves; inactive = no such curve, though single readings can be large; an effect the other way counts as inactive or inconclusive.
# Target: Cytochrome P450 2D6 (Homo sapiens) (UniProt P10635)
# Assay: Cytochrome P450 family 2 subfamily D member 6 (CYP2D6) small molecule antagonists: luciferase biochemical (cell-free) qHTS assay (AID 1645840)
# Conditions: P450-Glo CYP2D6 enzyme, luciferin luminescence, 1 h; series mostly up to 57.4 µM; activity change, negative = inhibition: at the top concentration
# Procedure, shortened: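 P450-Glo luminescent screen: recombinant CYP2D6 enzyme–proluciferin substrate mix preincubated with compound 10 min at room temperature, then NADPH regeneration added for 1 h at room temperature. Detection reagent added for 20 min; luciferin light read as relative luminescence units.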
# % is scaled to controls: 0 for no effect and ±100 for the full control effect; potency is read from the fitted curve at half-maximal effect.
# Also: nearly all actives have a fitted effect of over 55% in size.
# Chain of Cytochrome P450 2D6 (Homo sapiens) (P10635 whole entry, looked up): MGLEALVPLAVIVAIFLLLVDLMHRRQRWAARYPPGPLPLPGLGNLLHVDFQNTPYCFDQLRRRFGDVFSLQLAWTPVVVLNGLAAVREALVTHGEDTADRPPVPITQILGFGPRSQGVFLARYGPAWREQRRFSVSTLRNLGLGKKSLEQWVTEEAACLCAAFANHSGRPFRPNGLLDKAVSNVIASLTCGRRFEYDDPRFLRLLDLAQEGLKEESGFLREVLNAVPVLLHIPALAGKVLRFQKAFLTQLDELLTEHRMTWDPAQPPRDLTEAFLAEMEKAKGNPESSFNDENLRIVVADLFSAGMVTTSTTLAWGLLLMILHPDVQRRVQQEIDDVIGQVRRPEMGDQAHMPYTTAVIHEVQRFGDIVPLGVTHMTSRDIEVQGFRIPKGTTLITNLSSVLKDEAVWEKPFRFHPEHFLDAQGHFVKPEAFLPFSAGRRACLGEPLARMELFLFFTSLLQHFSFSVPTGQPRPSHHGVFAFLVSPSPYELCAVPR
SMILES,"activity change, negative = inhibition [%]",Potency
Cc1onc(-c2c(Cl)cccc2Cl)c1C(=O)N[C@@H]1C(=O)N2[C@@H]1SC(C)(C)[C@@H]2C(=O)O,6.03,–
O=C1c2ccccc2C(=O)C1c1ccccc1,3.26,–
Oc1c(I)cc(I)c2cccnc12,–,inactive
CN1C(CCl)Nc2cc(Cl)c(S(N)(=O)=O)cc2S1(=O)=O (centres undefined),–,inactive
CC1=C(C(=O)O)N2C(=O)[C@@H](NC(=O)[C@H](N)c3ccc(O)cc3)[C@H]2SC1,2.1,–
Cc1cc(N)c2cc(NC(=O)Nc3ccc4nc(C)cc(N)c4c3)ccc2n1,–,8.71 µM (active)
c1ccc(OCc2ccc(CCCN3CCOCC3)cc2)cc1,–,6.92 µM (active)
O=C(Nc1ccc(Oc2ccc(Cl)cc2)c(Cl)c1)c1cc(I)cc(I)c1O,–,19.5 µM (active)
CCCC(=O)O[C@]1(C(=O)CO)CC[C@H]2[C@@H]3CCC4=CC(=O)CC[C@]4(C)[C@H]3[C@@H](O)C[C@@]21C,3.43,–
CN1CCCC(CC2c3ccccc3Sc3ccccc32)C1 (centres undefined),–,0.0692 µM (active)
CCCOC(C(=O)OC1CCN(C)CC1)(c1ccccc1)c1ccccc1,–,3.47 µM (active)
CC(=O)OCC(=O)[C@@]12N=C(C)O[C@@H]1C[C@H]1[C@@H]3CCC4=CC(=O)C=C[C@]4(C)[C@H]3[C@@H](O)C[C@@]12C,-1.25,–
CCCCC(CC)CN=C(N)NC(N)=NCCCCCCN=C(N)NC(N)=NCC(CC)CCCC (centres undefined),–,0.617 µM (active)
C/C=C/c1ccc(OC)cc1,-20.6,–
CCCCOc1ccc(C(=O)CCN2CCCCC2)cc1,–,4.9 µM (active)
CN1CCN(C(c2ccccc2)c2ccccc2)CC1,–,4.9 µM (active)
COCc1c(C(C)C)nc(C(C)C)c(/C=C/[C@@H](O)C[C@@H](O)CC(=O)O)c1-c1ccc(F)cc1,-4.12,–
C[C@]12CC[C@@H]3c4ccc(O)cc4CC[C@H]3[C@@H]1C[C@@H](O)[C@@H]2O,-4.68,–

# Target: Cytochrome P450 2C9 (Homo sapiens) (UniProt P11712)
# Assay: Cytochrome P450 family 2 subfamily C member 9 (CYP2C9) small molecule antagonists: luciferase biochemical (cell-free) qHTS assay (AID 1645842)
# Conditions: P450-Glo CYP2C9 enzyme assay, luciferin luminescence; series mostly up to 57.4 µM; activity change, negative = inhibition: at the top concentration
# Procedure, shortened: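 Luminescence, after 20 min with luciferin detection reagent, reflected CYP2C9 turnover during a 1 h NADPH-driven reaction at 37C. Enzyme-substrate mix contained 0.4% bovine serum albumin and was preincubated with compound 10 min at room temperature.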
# Chain of Cytochrome P450 2C9 (Homo sapiens) (P11712 whole entry, looked up): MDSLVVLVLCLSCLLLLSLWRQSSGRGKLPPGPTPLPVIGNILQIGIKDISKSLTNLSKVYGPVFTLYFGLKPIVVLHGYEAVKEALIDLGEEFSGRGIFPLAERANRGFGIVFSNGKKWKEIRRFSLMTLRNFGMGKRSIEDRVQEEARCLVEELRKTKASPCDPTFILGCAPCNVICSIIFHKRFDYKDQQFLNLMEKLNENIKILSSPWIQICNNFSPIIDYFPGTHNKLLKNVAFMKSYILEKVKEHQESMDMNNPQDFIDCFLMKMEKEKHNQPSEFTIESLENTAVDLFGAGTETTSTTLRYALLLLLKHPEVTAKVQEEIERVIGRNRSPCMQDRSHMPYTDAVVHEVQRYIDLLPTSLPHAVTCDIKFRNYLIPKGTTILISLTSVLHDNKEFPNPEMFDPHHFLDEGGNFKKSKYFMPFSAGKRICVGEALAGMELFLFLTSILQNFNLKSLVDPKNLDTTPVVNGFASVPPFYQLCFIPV
SMILES,Potency,"activity change, negative = inhibition [%]"
Cc1onc(-c2c(Cl)cccc2Cl)c1C(=O)N[C@@H]1C(=O)N2[C@@H]1SC(C)(C)[C@@H]2C(=O)O,20.4 µM (active),–
CCN(CCCCOC(=O)c1ccc(OC)c(OC)c1)C(C)Cc1ccc(OC)cc1 (centres undefined),–,-3.49
C[C@]12CCC(=O)C=C1CC[C@H]1[C@@H]3CC[C@](O)(C(=O)CO)[C@@]3(C)C[C@H](O)[C@@]12F,–,-26.5
CNCC[C@@H](Oc1ccccc1C)c1ccccc1,–,0.535
O=C1c2ccccc2C(=O)C1c1ccccc1,–,-15
Oc1c(I)cc(I)c2cccnc12,inactive,–
COc1cc(N)c(Cl)cc1C(=O)NC1CCN(CCCOc2ccc(F)cc2)CC1OC (centres undefined),–,1.67
CN1C(CCl)Nc2cc(Cl)c(S(N)(=O)=O)cc2S1(=O)=O (centres undefined),inactive,–
Cc1cc(N)c2cc(NC(=O)Nc3ccc4nc(C)cc(N)c4c3)ccc2n1,–,41.4
COc1cccc2c1C(=O)c1c(O)c3c(c(O)c1C2=O)C[C@@](O)(C(C)=O)C[C@@H]3O[C@H]1C[C@H](N)[C@H](O)[C@H](C)O1,–,1.35
c1ccc(OCc2ccc(CCCN3CCOCC3)cc2)cc1,–,-9.57
O=C(Nc1ccc(Oc2ccc(Cl)cc2)c(Cl)c1)c1cc(I)cc(I)c1O,–,-16.2
CCCC(=O)O[C@]1(C(=O)CO)CC[C@H]2[C@@H]3CCC4=CC(=O)CC[C@]4(C)[C@H]3[C@@H](O)C[C@@]21C,–,-19.6
CN1CCCC(CC2c3ccccc3Sc3ccccc32)C1 (centres undefined),–,8.1
CCCOC(C(=O)OC1CCN(C)CC1)(c1ccccc1)c1ccccc1,–,-6.93
CC(=O)OCC(=O)[C@@]12N=C(C)O[C@@H]1C[C@H]1[C@@H]3CCC4=CC(=O)C=C[C@]4(C)[C@H]3[C@@H](O)C[C@@]12C,–,-12
CCCCCCCCCCCCCCCCOP(=O)([O-])OCC[N+](C)(C)C,–,3.89
Cc1ccnc(NS(=O)(=O)c2ccc(N)cc2)n1,–,16.6
CC1=C(C(=O)OC(C)C)C(c2cccc([N+](=O)[O-])c2)C(C(=O)OC2CN(C(c3ccccc3)c3ccccc3)C2)=C(N)N1 (centres undefined),1.95 µM (active),–
CC(O)C(=O)O (centres undefined),–,-0.628
CCCCC(CC)CN=C(N)NC(N)=NCCCCCCN=C(N)NC(N)=NCC(CC)CCCC (centres undefined),12.3 µM (active),–
O=c1[nH]c(=O)n([C@H]2C[C@H](O)[C@@H](CO)O2)cc1C(F)(F)F,–,4.12
CCCCCCc1ccc(O)cc1O,8.71 µM (active),–
CCN(CCCc1ccccc1)CCCc1ccccc1,–,1.28
CN1CCN(C(c2ccccc2)c2ccccc2)CC1,–,23.3
C[C@]12CC[C@@H]3c4ccc(O)cc4CC[C@H]3[C@@H]1C[C@@H](O)[C@@H]2O,–,10.4

# Reference: PubChem BioAssay (NCATS)
